From PubChem BioAssay
TDP-43 yeast inh = inhibitors of TDP-43 toxicity in yeast; hit rate 1.8% among 410,000; AID 652104; TDP-43 expressing yeast growth rescue, BacTiter-Glo, 24 h; Potency, µM (doses to about 46.1 µM), without a hit: at the top dose growth rescue (activation), hits mostly activators; also: % of control where 0% means no effect; nearly all actives have a fitted effect of over 50% in size
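Cell-based yeast growth screen: TDP-43 expression induced in galactose, inoculum OD600=0.02 after raffinose pregrowth to mid-log. Read-out BacTiter-Glo luminescence at 24 hr, 30 deg C; inhibition of toxicity seen as signal increase.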
FUS suppressor = suppressors of FUS proteinopathy in yeast. Potency, µM (series often up to 76.6 µM), actives largely listed as activators. S. cerevisiae FUS-expressing, growth rescue, OD600, 24 h. hit rate 0.24% among 390,000;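 also: plate controls were DMSO vehicle for no effect and reference control for full effect; nearly all actives have a fitted effect of over 55% in size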
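Toxicity suppression screen in FUS-yeast. Cells induced with 2% galactose, starting OD 0.005, treated 24hr at 30C with compounds at multiple final concentrations; growth by OD600.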
aSyn yeast inh = inhibitors of alpha-synuclein toxicity in yeast | hit rate 0.14% among 370,000 | Potency, µM (titrated, usually from 46.1 µM), for the others: top-dose growth rescue (activation), usual class: activators | Yeast expressing alpha-synuclein, growth rescue, BacTiter-Glo, 24 h | AID 652106; also: % of control where 0% means no effect; nearly all actives have a fitted effect of over 65% in size
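Rescue of yeast growth: cells expressing toxic alpha-synuclein, induced in galactose at OD600 0.02, incubated with compound 24 h at 30 C. ATP luminescence quantified growth; inhibitors of toxicity appear as activators.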
ERG Ets-DNA blk = inhibitors of human ERG Ets domain-DNA interaction. P11308. fluorescence polarization, His-ERG Ets domain / labelled DNA. Potency, µM (highest dose often 76.9 µM), without a hit: at the top dose FP activity, negative = inhibition, most hits filed as inhibitors. hit rate 0.028% among 370,000. AID 624246; active = well fitted inhibition curve with a large enough effect in the polarisation, with a control signal flat; inconclusive = small, poorly fitted or top-dose-only effect, or effect the other way, or a change in a side signal; inactive = no such curve, though single readings can be large or run the other way; the % refers to the polarisation;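 also: polarization taken with two DNA probes labelled with fluorescein and Texas red; % of control where 0% means no effect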
Target sequence (P11308 whole entry, looked up, the tested form may be a part): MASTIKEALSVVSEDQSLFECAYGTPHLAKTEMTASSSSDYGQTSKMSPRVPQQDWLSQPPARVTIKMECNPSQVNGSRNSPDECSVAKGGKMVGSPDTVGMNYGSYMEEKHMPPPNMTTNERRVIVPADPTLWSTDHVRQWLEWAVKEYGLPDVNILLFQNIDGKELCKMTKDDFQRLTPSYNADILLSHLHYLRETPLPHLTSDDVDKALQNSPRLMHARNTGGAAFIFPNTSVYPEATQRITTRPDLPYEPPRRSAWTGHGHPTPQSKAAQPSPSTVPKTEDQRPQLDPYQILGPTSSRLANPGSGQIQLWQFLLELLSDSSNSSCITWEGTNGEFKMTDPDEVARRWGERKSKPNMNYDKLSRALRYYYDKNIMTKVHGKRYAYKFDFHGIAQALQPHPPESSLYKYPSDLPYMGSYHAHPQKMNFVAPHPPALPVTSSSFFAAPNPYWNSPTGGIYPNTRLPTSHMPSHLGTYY
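His-tagged ERG Ets domain (1 uM in the protein solution; 300mM KCl, 50mM Tris-HCl, 1mM EDTA, 1mM DTT, pH 7.5) received compound, then a probe mix of 5 nM fluorescein-DNA and 100nM Texas-615-DNA. Fluorescence polarization was read for both dyes.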
Mito fusion act = mitochondrial division inhibition or fusion activation | S. cerevisiae fusion-defective mutant growth rescue, CellTiterGlo 48 h | AID 485298 | Potency, µM (highest dose often 46.1 µM), without a hit: at the highest dose growth rescue (activation), actives largely listed as activators | hit rate 0.23% among 320,000; also: % of control where 0% means no effect; nearly all actives have a fitted effect of over 45% in size
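Read-out: ATP-based luminescence (CellTiterGlo, 10 min ambient) reporting growth of fusion-defective ts yeast after 48 hours at 37C on glycerol/ethanol YPEG medium in the presence of compound.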
Abeta yeast res = A-beta toxicity reversal in yeast; yeast expressing A-beta42, growth rescue, OD600, 48 h; response scale: 0% DMSO, 100% iron-clioquinol control; Potency, µM (highest dose often 46.1 µM), most hits filed as activators; hit rate 0.063% among 410,000; AID 1347071; also: nearly all actives have a fitted effect of over 55% in size
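Growth rescue measured by 600 nm absorbance after 48 h yeast culture at 30 C with compound. Values normalized between DMSO and an equimolar ferric chloride plus clioquinol control.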
The depositor's hits bear a star; i = inactive; u = inconclusive; x = no result shown; [ ] = dose if it differs, or a comment. Shown are actives, neighbours in structure and some others; about 2.2% of the full set was active somewhere. Unless noted, calls follow the shape of the dose curve; as a rule, active = well fitted curve in the direction sought with a large enough effect; inconclusive = small, poorly fitted or top-dose-only effect, or another doubt; inactive = no such curve, though single readings can be large; an effect the other way counts as inactive or inconclusive. Potency is read from the fitted curve at half-maximal effect.

SMILES	TDP-43 yeast inh	FUS suppressor	aSyn yeast inh	ERG Ets-DNA blk	Mito fusion act	Abeta yeast res
Oc1ccc(CNc2ccccc2Br)c2cccnc12	x	17.8µM*	x	x	x	x
COc1cccc(NC(=O)CCNC(=O)Cn2cnc3ccccc3c2=O)c1	0.0%	i	x	10.5%	x	i
O=C(Nc1cccnc1Cl)C1CCCN(c2ncnc3c2nc2n3CCCCC2)C1 (configuration not stated)	14.0%	i	1.5%	-0.4%	7.6%	i
Cc1c(CCCl)c(Cl)n2c(nc3ccccc32)c1C#N	7.08µM*	x	2.5%	x	x	i
CCOc1ccc(CCNC(=O)Cn2ccc3cc(S(=O)(=O)N4CCCCC4)ccc32)cc1	12.1%	17.8µM*	x	11.4%	x	i
Cn1cc(-c2ccc(C(=O)NCc3cccc(Cl)c3)c3occc23)cn1	5.3%	i	0.7%	x	x	i
COc1cccc(NC(=O)c2cccc(C(=O)Nc3cccc(OC)c3)n2)c1	11.7%	x	7.2%	-12.2%	0.2%	i
Cn1c(SCCOc2ccccc2)nnc1-c1ccc(NC(=O)CCc2ccccc2)cc1	x	x	-5.7%	x	x	x
COc1cccc(/C(=N/O)C2CC2c2ccc(Cl)cc2)c1 (configuration not stated)	15.8µM*	i	10.0%	5.0%	4.4%	i
O=C(NCCOc1ccccc1Cl)C(=O)c1c[nH]c2ccccc12	11.2µM*	i	0.8%	4.0%	7.2%	i
COc1ccccc1C(=O)N1CCN(c2nc3cc(C)cc(C)c3cc2C#N)CC1	11.2µM*	i	26.3%	x	x	i
CCc1ccc(-n2nc3ccc(NC(=O)c4cc(Cl)c(OC)c(Cl)c4)cc3n2)cc1	11.2%	i	x	0.2%	x	i
O=[N+]([O-])c1cccnc1N1CCC(c2cc(-c3ccc(Cl)cc3Cl)n[nH]2)CC1	u	25.1µM*	u	1.7%	17.9%	u
S=C1SCN(Cc2cccnc2)CN1Cc1ccccc1	25.1µM*	i	-9.9%	8.1%	7.3%	i
COC(=O)[C@]12C[C@H](CC(=O)N3CCN(C(=O)c4ccco4)CC3)C(=O)N(CCc3ccc(OC)c(OC)c3)C1=C[C@H](C1CCCC1)O[C@@H]2C	x	i	x	x	x	x
CCc1ccc2nc(N3CCN(C(=O)c4ccco4)CC3)sc2c1	14.1µM*	u	x	6.8%	x	i
CCc1c(C)sc(NC(=O)C2CCCO2)c1C#N (configuration not stated)	22.4µM*	i	-8.4%	2.9%	1.3%	i
Oc1ccc(Br)cc1-c1nc2cnccn2c1NC1CCCC1	22.4µM*	i	10.9%	-6.1%	20.6%	i
Cc1cc(Cl)n2c(nc3ccccc32)c1C#N	3.16µM*	i	-70.7%	6.1%	-2.5%	i
COc1ccccc1Cn1c(/C=C/c2ccccc2)nc2ccccc21	20µM*	x	-29.1%	7.1%	26.7%	i
Cn1c(SCc2ccccc2Cl)nnc1-c1cnccn1	11.2µM*	i	-0.9%	-1.1%	4.3%	i
Cc1ccc(NC(=O)c2cnc(SCC(=O)N3CCCc4ccccc43)n(C)c2=O)cc1	0.0%	i	x	1.3%	x	i
COc1ccc(N2CCN(C(=O)c3ccc4c(c3)N(Cc3cc(C)ccc3C)C(=O)c3ccccc3S4=O)CC2)cc1 (configuration not stated)	22.8%	i	x	0.8%	x	i
Cc1ccc(S(=O)(=O)N(C)C)cc1NC(=S)N(CCC#N)Cc1cccnc1	-14.0%	i	-1.4%	-11.6%	7.08µM*	i
CC(=O)Nc1ccc2c(c1)C(=O)c1ccccc1C2=O	u	u	0.7%	2.9%	7.1%	i
SMILES	TDP-43 yeast inh	FUS suppressor	aSyn yeast inh	ERG Ets-DNA blk	Mito fusion act	Abeta yeast res
CC(C)CC(=O)Nc1ccccc1N1CCCC1	-18.3%	x	-11.0%	-6.5%	0.5%	i
CCOC(=O)C1=CCN(S(=O)(=O)c2ccccc2C)C1c1ccc(Cl)c(Cl)c1 (configuration not stated)	16.6%	i	u	x	x	i
CCc1cc2c(-c3ccccc3)cc(=O)oc2cc1OC(C)C(=O)O (configuration not stated)	-3.9%	i	2.3%	-6.1%	2.0%	i
Cc1ccc(OCc2ccccc2C)c([N+](=O)[O-])n1	11.2µM*	i	4.1%	-8.9%	-36.8%	i
COc1ccc(S(=O)(=O)Oc2ccc(C(=S)N3CCOCC3)cc2OC)cc1	u	i	4.5%	-3.5%	-1.4%	i
COc1cc(NC(=O)c2csc(N)n2)cc(C(=O)Nc2cccc(C(F)(F)F)c2)c1	31.6µM*	u	-0.1%	11.1%	-41.8%	i
N/C(=N\OC(=O)c1cccs1)c1ccc(Cl)cc1	-27.5%	i	-53.9%	2.5%	13.3%	i
O=C(NCc1ccccc1)c1ccc2c(c1)N(Cc1ccc(F)cc1)CCS2	-8.6%	i	x	-0.6%	x	i
Cc1nc(Cl)c(C(=O)NC(=O)NCc2ccccc2)c(C)c1Cl	14.1µM*	i	20.8%	-3.4%	14.2%	i
CCc1ccccc1NC(=O)Cn1c(=O)n(CCc2ccccc2)c(=O)c2sc3ccccc3c21	-13.8%	i	x	-10.4%	x	i
O=c1[nH][nH]c2c1C(c1cccc(C(F)(F)F)c1)OC(CCc1ccccc1)C2 (configuration not stated)	23.8%	u	-4.4%	x	x	i
O=Cc1ccc(OC(=O)/C=C/c2ccccc2)cc1	17.8µM*	i	25.2%	-8.7%	12.3%	i
OCc1cccc(-c2cnc3c(Nc4cccc(OC(F)(F)C(F)F)c4)nccn23)c1	20µM*	u	-7.3%	x	x	i
CCCCCCc1nc2nc(Cl)c(Cl)nc2[nH]1	11.1%	i	-8.1%	x	x	i
CN(C)c1ncnc2c1ncn2[C@H]1CN(Cc2ccc(Cl)cc2)C[C@@H](CO)O1	11.7%	i	8.3%	x	x	i
CCOc1ccc(CNC(=O)Cn2ccc3cc(S(=O)(=O)N4CCCCCC4)ccc32)cc1	-4.1%	i	7.6%	-5.4%	-6.2%	i
CCc1ccccc1N1CC(c2nc3ccccc3n2CCOc2ccc(Cl)c(C)c2)CC1=O (configuration not stated)	-11.2%	25.1µM*	x	-1.2%	x	i
CCOC(=O)CC[C@H]1CC[C@]2(CCCN(C(=O)C(C)(C)C)C2)O1	x	i	x	x	x	x
